Assay results taken from PubChem BioAssay AID1159580 (chemical genetic matrix, 2015).
Values joined by “and” are separate entries in the source; they are usually repeats but may differ in a detail not shown here. Identical values can stand only once. Out of some 5,500 compounds screened, about 2,000 (36%) were called active. Inconclusive results (about 18%) are left out. The list shows a part of the results. A number with no mark means an inactive call. Cut-off read from the data, not from the text of the source: active = normalized growth mostly below about 0.91 (no sharp cut-off); inconclusive = no clear call, values can overlap the other calls; inactive = mostly above about 0.92.

Test: chemical genetic growth profiling, strain panel (AID 1159580);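 note: tested at 20 µM; growth read once vehicle control cultures reached saturation at 30 °C; 1 = growth at the plate median or of vehicle wells; lower values mean less growth of the strain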
Conditions: S. cerevisiae deletion strains, growth OD

COc1cc(OC)c2ccc(=O)oc2c1
normalized growth (locus YAL013W, strain DEP1, active compounds read low): 1.01 | normalized growth (locus YAL021C, strain ccr4, active compounds read low): 1 | normalized growth (locus YAL026C, strain drs2, active compounds read low): 0.964 | normalized growth (locus YAL030W, strain snc1, active compounds read low): 0.976 | normalized growth (locus YBL061C, strain skt5, active compounds read low): 0.966 | normalized growth (locus YBR009C, strain hhf1, active compounds read low): 0.935 | normalized growth (locus YBR021W, strain FUR4, active compounds read low): 0.949 | normalized growth (locus YBR023C, strain chs3, active compounds read low): 0.964 | normalized growth (locus YBR171W, strain sec66, active compounds read low): 0.972 | normalized growth (locus YBR229C, strain ROT2, active compounds read low): 1.01 | normalized growth (locus YBR231C, strain swc5, active compounds read low): 0.963 | normalized growth (locus YBR279W, strain paf1, active compounds read low): 0.973 | normalized growth (locus YCL011C, strain gbp2, active compounds read low): 0.962 | normalized growth (locus YCL016C, strain dcc1, active compounds read low): 0.968 | normalized growth (locus YCL029C, strain bik1, active compounds read low): 1 | normalized growth (locus YCL061C, strain MRC1, active compounds read low): 0.974 | normalized growth (locus YCL069W, strain vba3, active compounds read low): 0.992 | normalized growth (locus YCR088W, strain abp1, active compounds read low): 0.984 | normalized growth (locus YDL005C, strain med2, active compounds read low): 0.987 | normalized growth (locus YDL035C, strain GPR1, active compounds read low): 0.99 | normalized growth (locus YDL040C, strain nat1, active compounds read low): 0.974 | normalized growth (locus YDL074C, strain BRE1, active compounds read low): 0.979 | normalized growth (locus YDL101C, strain DUN1, active compounds read low): 1.01 | normalized growth (locus YDL134C, strain PPH21, active compounds read low): 0.992 | normalized growth (locus YDL185W, strain tfp1, active compounds read low): 0.982 | normalized growth (locus YDL192W, strain arf1, active compounds read low): 0.988 | normalized growth (locus YDR001C, strain nth1, active compounds read low): 0.975 | normalized growth (locus YDR069C, strain doa4, active compounds read low): 0.951 | normalized growth (locus YDR101C, strain arx1, active compounds read low): 0.994 | normalized growth (locus YDR137W, strain rgp1, active compounds read low): 0.922 | normalized growth (locus YDR150W, strain NUM1, active compounds read low): 1 | normalized growth (locus YDR159W, strain sac3, active compounds read low): 0.971 | normalized growth (locus YDR162C, strain NBP2, active compounds read low): 1 | normalized growth (locus YDR195W, strain ref2): 1.19 [resistant] (active) | normalized growth (locus YDR297W, strain sur2, active compounds read low): 0.978 | normalized growth (locus YDR318W, strain mcm21, active compounds read low): 1 | normalized growth (locus YDR334W, strain swr1, active compounds read low): 0.962 | normalized growth (locus YDR335W, strain msn5, active compounds read low): 0.974 | normalized growth (locus YDR388W, active compounds read low): 1.01 | normalized growth (locus YDR392W, strain spt3, active compounds read low): 0.736 (active) | normalized growth (locus YDR502C, strain sam2, active compounds read low): 0.989 | normalized growth (locus YEL003W, strain gim4, active compounds read low): 0.973 | normalized growth (locus YEL037C, strain rad23, active compounds read low): 0.961 | normalized growth (locus YEL061C, strain CIN8 (second series), active compounds read low): 0.964 | normalized growth (locus YEL061C, strain CIN8, active compounds read low): 1 | normalized growth (locus YER015W, strain faa2, active compounds read low): 0.973 | normalized growth (locus YER016W, strain bim1, active compounds read low): 0.975 | normalized growth (locus YER110C, active compounds read low): 0.983 | normalized growth (locus YER111C, strain swi4, active compounds read low): 0.965 | normalized growth (locus YER155C, strain BEM2 (second series), active compounds read low): 0.661 (active) | normalized growth (locus YER155C, strain BEM2, active compounds read low): 0.999 | normalized growth (locus YER167W, strain BCK2, active compounds read low): 1.02 | normalized growth (locus YFR010W, strain ubp6, active compounds read low): 0.951 | normalized growth (locus YGL078C, strain dbp3, active compounds read low): 0.995 | normalized growth (locus YGL086W, strain mad1, active compounds read low): 1 | normalized growth (locus YGL167C, strain pmr1, active compounds read low): 0.965 | normalized growth (locus YGL173C, strain kem1, active compounds read low): 0.945 | normalized growth (locus YGL227W, strain vid30, active compounds read low): 0.974 | normalized growth (locus YGL240W, strain doc1, active compounds read low): 0.868 (active) | normalized growth (locus YGL248W, strain PDE1, active compounds read low): 1.01 | normalized growth (locus YGL253W, strain hxk2, active compounds read low): 0.974 | normalized growth (locus YGR078C, strain PAC10, active compounds read low): 0.989 | normalized growth (locus YGR135W, strain pre9, active compounds read low): 0.977 | normalized growth (locus YGR229C, strain SMI1, active compounds read low): 0.993 | normalized growth (locus YGR252W, strain gcn5, active compounds read low): 0.846 | normalized growth (locus YHR013C, strain ard1, active compounds read low): 0.944 | normalized growth (locus YHR027C, strain rpn1, active compounds read low): 0.981 | normalized growth (locus YHR030C, strain SLT2, active compounds read low): 1.01 and 0.997 | normalized growth (locus YHR079C, strain IRE1 (second series), active compounds read low): 1.01 | normalized growth (locus YHR079C, strain IRE1, active compounds read low): 0.989 | normalized growth (locus YHR094C, strain hxt1, active compounds read low): 1 | normalized growth (locus YHR129C, strain ARP1, active compounds read low): 1.01 | normalized growth (locus YHR142W, strain chs7, active compounds read low): 0.955 | normalized growth (locus YHR200W, strain rpn10, active compounds read low): 0.988 | normalized growth (locus YIL066C, strain RNR3, active compounds read low): 1.01 | normalized growth (locus YIL073C, strain SPO22, active compounds read low): 0.982 | normalized growth (locus YIL125W, strain kgd1, active compounds read low): 1 | normalized growth (locus YIR030C, strain dcg1, active compounds read low): 1 | normalized growth (locus YJL092W, strain hpr5, active compounds read low): 0.972 | normalized growth (locus YJL095W, strain BCK1 (second series), active compounds read low): 0.98 | normalized growth (locus YJL095W, strain BCK1, active compounds read low): 0.985 and 1.01 | normalized growth (locus YJL115W, strain asf1, active compounds read low): 0.969 | normalized growth (locus YJL129C, strain trk1, active compounds read low): 0.995 | normalized growth (locus YJL134W, strain LCB3, active compounds read low): 1.01 | normalized growth (locus YJL154C, strain vps35, active compounds read low): 0.984 | normalized growth (locus YJL164C, strain tpk1, active compounds read low): 0.962 | normalized growth (locus YJL166W, strain qcr8, active compounds read low): 0.945 | normalized growth (locus YJL168C, strain set2, active compounds read low): 1 | normalized growth (locus YJL187C, strain SWE1 (second series), active compounds read low): 1.01 | normalized growth (locus YJL187C, strain SWE1, active compounds read low): 0.97 | normalized growth (locus YJR043C, strain POL32, active compounds read low): 0.993 | normalized growth (locus YJR066W, strain TOR1, active compounds read low): 0.958
